In the library only some 11% were active in any assay of this set; here they are far more common.
HPGD block – HPGD (human) dehydrogenase inhibition; AID 894; actives 4.3% (n = 150,000); purified HPGD, NADH fluorescence kinetic, PGE2 substrate; P15428; Potency, µM, for the others: top-dose activity change, negative = inhibition, actives largely listed as inhibitors; active = well fitted inhibition curve with a large enough effect, not every such curve was filed as active; inconclusive = small, poorly fitted or top-dose-only effect, or another doubt; inactive = no such curve, though single readings can be large or run the other way; also: potency is read from the fitted curve at half-maximal effect; % is scaled to controls: 0 for no effect and ±100 for the full control effect
Target sequence (P15428 whole entry, looked up): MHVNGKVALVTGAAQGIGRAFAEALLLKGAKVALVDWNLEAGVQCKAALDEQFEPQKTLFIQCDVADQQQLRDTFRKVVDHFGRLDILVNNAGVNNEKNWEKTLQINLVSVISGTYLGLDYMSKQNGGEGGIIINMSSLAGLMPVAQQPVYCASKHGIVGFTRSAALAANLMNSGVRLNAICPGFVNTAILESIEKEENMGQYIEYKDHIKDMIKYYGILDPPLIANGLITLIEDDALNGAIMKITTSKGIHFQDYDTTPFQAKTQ
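NADH formation kinetics: reaction with 30 uM PGE2 and 1 mM NAD+ (final), 20 nM enzyme, Tris-HCl pH 8 with Tween 20, after 15 min compound preincubation at room temperature. Fluorescence change, last versus first of five reads.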
ALDH1A1 inh – ALDH1A1 (human) enzyme inhibition; P00352; Purified ALDH1A1, NADH fluorescence, propionaldehyde substrate; Potency, µM (top dose mostly 75.3 µM), inactives show at the top dose activity, negative = inhibition, most hits filed as inhibitors; actives 7.3% (n = 220,000); AID 1030; active = well fitted inhibition curve with a large enough effect, not every such curve was filed as active; inconclusive = small, poorly fitted or top-dose-only effect, or another doubt; inactive = no such curve, though single readings can be large or run the other way;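 also: potency is read from the fitted curve at half-maximal effect; plate controls were no enzyme wells and a reference inhibitor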
HTT cytoprotect – cytoprotection in Huntington HTT-Q103 PC12 cell model | PC12 HTT-Q103 induced, cytoprotection, ATP luminescence, 40 h | actives 0.14% (n = 230,000) | AID 1471 | Potency, µM (doses to about 56.4 µM), for inactives: cytoprotection (ATP increase), actives largely listed as activators; also: potency is read from the fitted curve at half-maximal effect; % of control where 0% means no effect; nearly all actives have a fitted effect of over 45% in size
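PC12 cells stably carrying ecdysone-inducible Htt exon 1 (Q103)–GFP were induced with 100 nM tebufenozide (final) alongside library compounds in a dose series. Cytoprotection was scored as retained ATP by ATPlite luminescence.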
CBFb-RUNX1 inh – blocks binding between human CBF-beta and RUNX1; AlphaScreen CBFb-His/RUNX1-biotin binding, biochemical; Potency, µM (titrated, usually from 59.8 µM), inactives show top-dose activity, negative = inhibition, usual class: inhibitors; 230,000 tested, under 10 active; also: % of control where 0% means no effect
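AlphaScreen binding: CBFb-His and RUNX1-biotin (30 nM each) preincubated 20 min, compound added for 15 min, then nickel and streptavidin beads for 90 min, all at room temperature. Disruption of the interaction by any mechanism counts as activity.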
HTT aggregate – reduces HttQ103-GFP aggregates in PC12 cells | actives 1.1% (n = 220,000) | PC12 HttQ103-GFP aggregates, Acumen cytometry, 40 h | Potency, µM (highest dose often 46.1 µM), for the others: at the highest dose activity change, negative = inhibition, usual class: inhibitors | AID 1688; also: potency is read from the fitted curve at half-maximal effect; % is scaled to controls: 0 for no effect and ±100 for the full control effect; nearly all actives have a fitted effect of over 60% in size
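Inducible Q103 Huntingtin exon 1–GFP PC12 line, 1500 cells/well in phenol red free DMEM with 5% equine and 5% calf serum. Tebufenozide 100 nM induced expression; compounds titrated; aggregates quantified by cytometry.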
PNC assembly inh – perinucleolar compartment assembly inhibition. PC3M PTB-GFP, PNC prevalence imaging, 16 h; hits give low values. activity change (PNC), negative = inhibition, % at 10 µM. actives 3.1% (n = 140,000). AID 2417;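 active = readout at or below -70, meaning at least 70% loss of cells showing the perinucleolar compartment, a nuclear body marking cancer cells; inconclusive = readout between -30 and a set limit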;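 also: plate controls were DMSO wells for no effect and camptothecin positive control wells for full effect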
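PC3M cells stably expressing PTB-GFP, 750–1000 cells/well, treated 16 h at 37 °C with compound (23 nl of library stock), in duplicate. After paraformaldehyde fixation and Hoechst stain, imaged at 20x; PNC prevalence scored by image analysis.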
The depositor's hits bear a star; ? = inconclusive; nt = no result shown; [ ] = dose if it differs, or a comment. Unless noted, calls follow the shape of the dose curve; as a rule, active = well fitted curve in the direction sought with a large enough effect; inconclusive = small, poorly fitted or top-dose-only effect, or another doubt; inactive = no such curve, though single readings can be large; an effect the other way counts as inactive or inconclusive.

SMILES | HPGD block | ALDH1A1 inh | HTT cytoprotect | CBFb-RUNX1 inh | HTT aggregate | PNC assembly inh
Cc1c(N=Cc2cccs2)c(=O)n(-c2ccccc2)n1C | ? | ? | -21% | 1% | 5% | 7
CC1(C)CC(=O)C2=C(C1)OC(/N=C/N1CCOCC1)=C(C#N)C2c1ccccc1 (stereo not drawn) | -24% | ? | 5% | 4% | -3% | 20
COc1cc(CN(C(=S)NCC(=O)NC2CCCC2)C2CCCC2)cc(OC)c1OC | -10% | -4% | 9%[10 µM] | -12% | -3% | 9
O=C(CN1CCN(c2ccccc2O)CC1)Nc1cc([N+](=O)[O-])ccc1Cl | nt | 22µM* | -12% | -1% | -9%[9.22 µM] | nt
CCCOC(=O)CN1C(=O)c2ccccc2C1=O | -6% | 22µM* | 8% | 11% | -13% | -13
O=C(CCc1nnc(COc2ccccc2)o1)NCc1ccccc1C(F)(F)F | nt | 3% | -14%[10 µM] | 10% | 0%[9.22 µM] | nt
O=C(Nc1ccc(F)cc1)C(c1ccccc1)N1CCN(S(=O)(=O)c2ccccc2)CC1 (stereo not drawn) | -9% | 10µM* | -20%[10 µM] | -4% | ? | -12
C/C(CC(=O)Nc1ccc2c(c1)OCO2)=N\NC(=O)C(c1ccccc1)c1ccccc1 | -7% | 3.2µM* | ? | ? | -5% | 24
COCCN(C(=S)Nc1cccc(OC)c1)C(C)c1cccs1 (stereo not drawn) | -18% | ? | 11%[10 µM] | -3% | -3% | 44
O=C(c1cccc(Br)c1)N1CCN(C(=O)c2cccc(Br)c2)CC1 | -4% | 16µM* | -4%[10 µM] | 1% | -5% | 176
O=C1NC(c2ccccc2)C(C(=O)c2cccs2)=C1O (stereo not drawn) | -3% | -11% | 6% | 6% | ? | -107*
CCOC(=O)C1CCc2sc(N)c(C#N)c21 (stereo not drawn) | -16% | ? | -7% | ? | 0% | -135*
CC(=O)Nc1ccccc1C=C1c2ccccc2-c2ccccc21 | -8% | 9%[13.5 µM] | 16%[10 µM] | nt | nt | nt
CN1CCc2c(sc3c2c(=O)n(-c2ccccc2)c2nnc(SCc4ccc(F)cc4)n32)C1 | nt | nt | -36%[0.074 µM] | nt | nt | nt
CC(=O)NC1C(O)O[C@H](C(=O)O)[C@@H](O)[C@@H]1O (stereo partly drawn) | nt | nt | nt | 6% | nt | nt
CC(=O)OC[C@@H]1O[C@H](CCO/N=C(\C)CCN2CCCc3nc(C)c(C)cc32)C=C[C@@H]1OC(C)=O | nt | -20%[13.5 µM] | 12%[10 µM] | -10%[13.1 µM] | nt | nt
O=C(CSc1nc2ccccc2s1)N/N=C/c1ccc(C(=O)O)cc1 | nt | 3% | nt | 4% | 16% | nt
Cc1cc(C)c(-c2cc([C@H](C)O/N=C3/[C@H]4OC4[C@@H](O)[C@H]4[C@H]3CCn3c(=O)n(-c5ccccc5)c(=O)n34)on2)c(C)c1 (stereo partly drawn) | nt | ? | -282%[10 µM] | ? | nt | nt
OCC1O[C@H](OC2C(CO)O[C@@](O)(CO)C2O)C(O)C(O)C1O (stereo partly drawn) | -10% | 2% | -6% | 19% | 11% | nt
CCNc1ncc2nc(CCc3ccccc3)c(=O)n(C[C@H]3CCCO3)c2n1 | nt | ? | -2% | nt | nt | nt
O=C(O)c1cccc(Cn2c(Cl)c(/C=N/Nc3ccccc3)sc2=O)c1 | nt | 22µM* | -18% | -17% | 6% | nt
CC(=O)Nc1ccc(N2C(=O)CC(N3CC(C)OC(C)C3)C2=O)cc1 (stereo not drawn) | -14% | 7.9µM* | -9% | 9% | -20% | 8
CNC(=O)[C@@H](Cc1ccccc1)N(C)C(=O)[C@@H](Cc1ccc2ccccc2c1)N(C)C(=O)/C=C/CC(C)(C)N | -2% | -3% | -53% | 18% | nt | nt
CN(c1ncc(C(F)(F)F)cc1Cl)n1cc(C(N)=O)c2ccccc2c1=O | -5% | 25µM* | 24% | -1% | 8%[9.22 µM] | -9
COc1ccc(-c2cc(C(=O)N/N=C/c3ccc(O)cc3)[nH]n2)cc1 | ? | 13µM* | nt | nt | nt | nt
COc1ccc(-c2csc(NC(=S)NC(=O)/C=C/c3ccco3)n2)cc1OC | -23% | -5% | -30%[10 µM] | -26% | 4% | -106*
Cc1ccc(C(=O)NC(=S)Nc2cccc(NC(=O)c3ccccc3)c2)cc1[N+](=O)[O-] | -14% | 16µM* | -9%[10 µM] | -1% | 4% | -93*
